# Screens (PubChem BioAssay)
# An excerpt weighted towards active compounds, which were near 21% of everything screened.
# Cycloheximide cs: Cycloheximide Counterscreen for Small Molecule Inhibitors of Shiga Toxin. cell reporter, cycloheximide protein synthesis inhibition counterscreen. max response, %. 300,000 tested, 12% active. AID 2314, 2010; in the data active means max response mostly above about 13%, no sharp cut-off; inactive means mostly below about 14%; further: read at 38.3 µM for the half of the compounds with a filed dose; 0% is about no effect
# Sm TGR block: qHTS Assay for the Inhibitors of Schistosoma Mansoni Peroxiredoxins | purified TGR, DTNB reduction, TNB absorbance 405 nm | Potency, µM (highest dose often 114 µM), without a hit: at the top dose activity change, negative = inhibition, usual class: inhibitors | 360,000 tested, 3% active | AID 485364, 2010; further: potency means the concentration at half of the fitted maximal effect; on the % scale 0 is the no-effect control and ±100 the full control effect; nearly all actives have a fitted effect of over 60% in size
#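 Kinetic colorimetric format: TGR-catalysed, NADPH-driven DTNB reduction monitored via TNB absorbance. Enzyme dispensed at 20 nM; compound exposure 15 min at room temperature before reaction start.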
# Pf growth 96h: Primary qHTS for delayed death inhibitors of the malarial parasite plastid, 96 hour incubation. P. falciparum luciferase reporter growth, 96 h. Potency, µM (highest dose often 28.7 µM), inactives show at the top dose activity change, negative = inhibition, usual class: inhibitors. 320,000 tested, 6.9% active; further: potency means the concentration at half of the fitted maximal effect; on the % scale 0 is the no-effect control and ±100 the full control effect
#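 96 h incubation, 37 C, 5% CO2, of luciferase-reporter P. falciparum-infected RBCs (2% hematocrit, 0.05% parasitemia final) with test compounds; endpoint luminescence.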
# NS1 function inh: qHTS Assay for Inhibitors of Influenza NS1 Protein Function; Potency, µM (top dose mostly 46.1 µM), for inactives: at the top dose activity, positive = more growth; 270,000 tested, 0.4% active; calls by dose curve; further: potency means the concentration at half of the fitted maximal effect; actives are rising curves; nearly all actives have a fitted effect of over 50% in size
#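 In this qHTS, NS1 from influenza A is expressed in budding yeast, where it slows growth. Cells are switched from glucose to 2% galactose medium (pH 6.0, -URA), treated with compound, and growth recovery is read at OD600.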
# Pf growth 48h: Primary qHTS for delayed death inhibitors of the malarial parasite plastid, 48 hour incubation; P. falciparum luciferase growth in erythrocytes, 48 h; Potency, µM (doses to about 28.7 µM), for the others: at the highest dose activity change, negative = inhibition, actives largely listed as inhibitors; 310,000 tested, 5.9% active; AID 504832, 2011; further: potency means the concentration at half of the fitted maximal effect; on the % scale 0 is the no-effect control and ±100 the full control effect
#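 Cell-based growth assay: transgenic P. falciparum expressing firefly luciferase, cultured in red cells within RPMI 1640 containing 0.5% w/v Albumax, 24 mM bicarbonate and gentamycin. A drop in luciferase activity indicates inhibition.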
# Shiga toxin inh: A qHTS for Small Molecule Inhibitors of Shiga Toxin | inhibition, % at 38.7 µM | 290,000 tested, 9.2% active | AID 2315, 2010 | Vero cells, Shiga toxin protein synthesis inhibition reporter; in the data active means inhibition mostly above about 28%, no sharp cut-off; inactive means mostly below about 43%; further: 0% is about no effect
# Starred values were filed as active, the others as inactive; ? = inconclusive; . = no result given; [ ] = another dose, or the depositor's remark. Unless noted, the call rests on the fitted dose curve; in most records, active means well fitted curve in the direction sought with a large enough effect; inconclusive means small, poorly fitted or top-dose-only effect, or another doubt; inactive means no such curve, though single readings can be large; an effect the other way counts as inactive or inconclusive.
SMILES,Cycloheximide cs,Sm TGR block,Pf growth 96h,NS1 function inh,Pf growth 48h,Shiga toxin inh
N#Cc1c(-c2cccs2)cc(C2CC2)nc1SCC(N)=O,-4.4,-0.8%,.,3.6%,11.6%,-24.8
C=CCc1ccc(OC(=O)c2ccccc2)c(OC)c1,24.2*,-3.2%,34.2%,-4.1%,33.2%,21.8
O=[N+]([O-])c1ccc(NS(=O)(=O)c2cccc3cccnc23)cc1,-3.7,1.2%,11.7µM*,8.6%,0.6%,.
CC1=C(C(=O)OC2CCCC2)C(c2ccccc2C(F)(F)F)CC(=O)N1 (stereo not drawn),.,10.1%,.,.,.,.
CCOc1ccc2nc(N3CCCC(C(=O)NCCc4ccc(SC)cc4)C3)sc2c1 (stereo not drawn),.,-3.6%,.,.,.,.
O=C(C(=O)c1ccc(O)cc1)c1ccccc1,2.1,0.3%,226.7%,?,2.0%,17.1
Cc1nc(Cl)c(C(=O)NC(=O)NCc2ccccc2)c(C)c1Cl,-4.9,-8.4%,13.1µM*,-9.8%,5.5%,5.9
CCC(C)(C)n1nnnc1C(c1cc2cc(C)cc(C)c2[nH]c1=O)N1CCN(C(=O)c2ccco2)CC1 (stereo not drawn),-2.5,17.8µM*,1.65µM*,18.8%,?,33.3
COC(=O)[C@@]12CCCCN1[C@H](c1ccc(SC3CCCCC3)c(OC)c1)[C@@H]1C(=O)N(C)C(=O)[C@@H]12,.,-21.0%,8.28µM*,.,8.28µM*,.
O=C(O)c1ccccc1Sc1c([N+](=O)[O-])cc(C(F)(F)F)cc1[N+](=O)[O-],-2.4,-21.3%,31.6%,.,?,-14.4
Cc1c(/C(O)=C2\C(=O)C(=O)N(CCN(C)C)C2c2ccco2)cnn1-c1ccccc1 (stereo not drawn),30.2*,?,242.6%,-14.7%,.,67.3*
O=[N+]([O-])c1ccc(Oc2cccc(Br)c2)c2ccncc12,3.5,0.3%,.,-54.7%,11.7µM*,20.6
C[N+]1(C)[C@@H]2CC[C@H]1CC(OC(=O)C(c1ccccc1)c1ccccc1)C2 (stereo partly drawn),-1.1,3.7%,3.29µM*,-1.4%,2.33µM*,19.3
Cn1cccc1C(=O)NC(=O)COC(=O)CCNS(=O)(=O)c1cccc(C(F)(F)F)c1,.,1.9%,-12.6%,.,6.7%,.
CCC(COC)NC(=O)CCc1nnc(Cc2c[nH]c3ccccc23)o1 (stereo not drawn),-2.0,?,13.1µM*,23.6%,5.5%,1.7
CC(C)C[C@H]1C(=O)N2CCC[C@H]2[C@]2(O)O[C@](NC(=O)[C@@H]3C=C4c5cccc6[nH]c(Br)c(c56)CC4N(C)C3)(C(C)C)C(=O)N12 (stereo partly drawn),-1.2,-28.4%,4.15µM*,-4.4%,2.33µM*,-8.2
CCCCn1c2ccc(C)cc2c2nnc(SCCN3CCCCC3)nc21,-1.4,11.3%,?,-6.1%,13.1µM*,3.4
CCn1c(SCC(=O)NCc2ccco2)nnc1-c1ccncc1,-2.9,-5.0%,19.3%,.,24.1%,-19.2
O=C(CSc1nc(NS(=O)(=O)c2ccccc2)cc(=O)[nH]1)Nc1cccc(C(F)(F)F)c1,6.7,-1.2%,30.7%,18.8%,?,-10.0
O=C(NC(=S)Nc1ccccc1C(=O)O)c1ccc2ccccc2c1,14.7*,?,0.0%,-30.3%,55.6%,31.8
C=CCOCC(O)CS(=O)(=O)Cc1ccc(Cl)cc1 (stereo not drawn),-2.8,-1.1%,.,2.6%,.,-14.7
O=C(NCc1ccccc1)C1CCCN(S(=O)(=O)c2ccc(Br)cc2)C1 (stereo not drawn),-0.9,-2.0%,0.294µM*,2.4%,-30.4%,8.1
N#CC1=C(N)Oc2c(c(=O)oc3ccccc23)C1c1ccc(OC(=O)N2CCOCC2)cc1 (stereo not drawn),9.3,?,11.7µM*,-111.3%,9.28µM*,-16.9
COC(=O)c1c(-n2c(C)cc(C=O)c2C)sc2c1CCCC2,16.4,-1.4%,?,-3.1%,10.4µM*,95.7
COc1ccccc1C(=O)NC(CCSC)C(=O)NCc1ccncc1 (stereo not drawn),.,-19.8%,?,.,?,.
SMILES,Cycloheximide cs,Sm TGR block,Pf growth 96h,NS1 function inh,Pf growth 48h,Shiga toxin inh
O=C(O)CN(c1ccc(F)cc1)S(=O)(=O)c1ccc2c(c1)OCCO2,0.6,3.8%,-5.4%,-5.8%,44.6%,18.4
CCOC(=O)c1sc(N(Cc2ccccc2)C(=O)CSc2nnc(C3CC3)n2N)nc1C,17.3*,0.0%,26.7%,-48.3%,1.2%,79.1*
O=C(NCc1ccccc1)C1CCCN(S(=O)(=O)c2ccc(F)cc2)C1 (stereo not drawn),-3.1,-22.1%,11.7µM*,6.1%,-4.0%,-7.6
Cc1oc2c(c(C)cc3oc(=O)c(CC(=O)NCc4ccc(F)cc4)c(C)c32)c1C,.,-0.7%,.,.,.,.
O=C(Nc1ccc(NC(=O)c2ccco2)nc1)c1cccc(F)c1,39.9*,3.2%,21.6%,-22.8%,156.8%,82.0*
O=C(NCCO)/C(=C/c1ccc(Br)cc1)NC(=O)c1cccs1,-1.7,2.7%,-1.0%,0.8%,4.6%,-1.1
O=C(CN1CCC(NC(=O)c2ccc(F)cc2)CC1)NCc1ccccc1F,-1.0,-2.1%,54.0%,-1.1%,-11.6%,-1.4
O=c1c2c3c(sc2n(CCN2CCCCC2)c(=O)n1Cc1ccco1)CCCCC3,8.4,6.8%,2.62µM*,4.2%,.,-4.8
O=C(NNC(=S)NC(=O)c1ccccc1)c1cccnc1,-6.8,-16.7%,?,-16.7%,?,-4.0
FC(F)(F)c1cc(Oc2ccccc2)ncc1-c1nnc(-c2ccccc2Cl)o1,-2.3,21.7%,-13.6%,2.5%,0.3%,-8.9
Cc1cc(OC(C)C(=O)Nc2cccnc2)ccc1Cl (stereo not drawn),-2.3,-0.9%,9.4%,-22.2%,?,-19.6
CC(C)(C)OC(=O)N(c1cccc2cccnc12)S(=O)(=O)c1ccccc1Br,9.5,.,.,.,.,-9.4
Nc1nc2sc3c(c2c(=O)s1)CCCC3,35.4*,1.4%,0.0%,-42.8%,64.7%,62.7
C/C(=N\NC(N)=O)c1ccc(-n2ccnc2)cc1,-1.7,-25.1%,-49.7%,.,31.2%,-9.2
Cc1ccccc1NC(=O)c1onc2c1CCCC2,49.0*,0.3%,362.8%,-8.2%,19.1%,123.0*
CCc1noc(C)c1C(=O)OC(C)C(=O)Nc1ccc(Cl)cn1 (stereo not drawn),.,-7.7%,?,.,-12.7%,.
Cc1nn(-c2ccccc2)c(Cl)c1C(=O)NCCN(C)C,-1.3,9.5%,18.8%,.,7.1%,20.4
COc1ccc(N(CCC#N)S(=O)(=O)c2cccc3nsnc23)cc1,-4.7,4.0%,-11.3%,-10.2%,-12.6%,11.2
Cc1cc(-c2nc3ncccc3o2)ccc1N,44.5*,0.7%,?,-21.6%,186.3%,84.6*
CC(C)c1cc(-c2cc(C(=O)NCc3ccccc3)on2)nc(NCC2CC2)n1,-5.4,-0.8%,1.0%,-74.8%,?,-4.9
Cc1cccc(OCCC(=O)NCC(c2ccco2)N2CCCCC2)c1 (stereo not drawn),-3.1,-2.9%,?,-2.6%,.,-7.6
COc1ccc(NC(=O)CN(C)C(=O)c2cccc(S(=O)(=O)N3CC4(C)CC3CC(C)(C)C4)c2)cc1 (stereo not drawn),.,4.9%,?,.,?,.
CCc1ccc(OCCCC(=O)Nc2nnc(C3CCCO3)s2)cc1 (stereo not drawn),-2.7,-11.6%,11.7µM*,4.4%,38.7%,8.8
CCN(CC)CCNC(=O)c1ccc(NC(=O)Cc2cccc3ccccc23)cc1,-4.9,-5.7%,?,5.9%,?,13.9
COc1cc2ccc(=O)oc2c(O)c1OCC=C(C)C,10.6,0.2%,13.0%,-5.5%,12.6%,85.2*
Cc1ccc(NC(=O)Cn2cc(S(=O)(=O)Cc3ccc(F)cc3)c3ccccc32)cc1Cl,.,0.8%,.,.,.,.
